Results taken from the supplement of paper PMC11732987, “Enantioselective OTUD7B fragment discovery through chemoproteomics screening and high-throughput optimisation” (Communications Chemistry, 2025).
Unmarked numbers belong to inactive results.

How the values were obtained:
Experiment in all cases: log2 ratio of Biotin-Ahx-Ub-VS probe labelling (fragment/DMSO); higher = less target engagement (more negative = stronger competition), active = hit call of the paper (q ≤ 0.05, log2 ratio ≤ -1)
Conditions in all cases: compound concentration: 200 uM; treatment time: 3 h
[1] = biological target: T1, ALG13 (UniProt Q9NP73)
T1 sequence (whole entry): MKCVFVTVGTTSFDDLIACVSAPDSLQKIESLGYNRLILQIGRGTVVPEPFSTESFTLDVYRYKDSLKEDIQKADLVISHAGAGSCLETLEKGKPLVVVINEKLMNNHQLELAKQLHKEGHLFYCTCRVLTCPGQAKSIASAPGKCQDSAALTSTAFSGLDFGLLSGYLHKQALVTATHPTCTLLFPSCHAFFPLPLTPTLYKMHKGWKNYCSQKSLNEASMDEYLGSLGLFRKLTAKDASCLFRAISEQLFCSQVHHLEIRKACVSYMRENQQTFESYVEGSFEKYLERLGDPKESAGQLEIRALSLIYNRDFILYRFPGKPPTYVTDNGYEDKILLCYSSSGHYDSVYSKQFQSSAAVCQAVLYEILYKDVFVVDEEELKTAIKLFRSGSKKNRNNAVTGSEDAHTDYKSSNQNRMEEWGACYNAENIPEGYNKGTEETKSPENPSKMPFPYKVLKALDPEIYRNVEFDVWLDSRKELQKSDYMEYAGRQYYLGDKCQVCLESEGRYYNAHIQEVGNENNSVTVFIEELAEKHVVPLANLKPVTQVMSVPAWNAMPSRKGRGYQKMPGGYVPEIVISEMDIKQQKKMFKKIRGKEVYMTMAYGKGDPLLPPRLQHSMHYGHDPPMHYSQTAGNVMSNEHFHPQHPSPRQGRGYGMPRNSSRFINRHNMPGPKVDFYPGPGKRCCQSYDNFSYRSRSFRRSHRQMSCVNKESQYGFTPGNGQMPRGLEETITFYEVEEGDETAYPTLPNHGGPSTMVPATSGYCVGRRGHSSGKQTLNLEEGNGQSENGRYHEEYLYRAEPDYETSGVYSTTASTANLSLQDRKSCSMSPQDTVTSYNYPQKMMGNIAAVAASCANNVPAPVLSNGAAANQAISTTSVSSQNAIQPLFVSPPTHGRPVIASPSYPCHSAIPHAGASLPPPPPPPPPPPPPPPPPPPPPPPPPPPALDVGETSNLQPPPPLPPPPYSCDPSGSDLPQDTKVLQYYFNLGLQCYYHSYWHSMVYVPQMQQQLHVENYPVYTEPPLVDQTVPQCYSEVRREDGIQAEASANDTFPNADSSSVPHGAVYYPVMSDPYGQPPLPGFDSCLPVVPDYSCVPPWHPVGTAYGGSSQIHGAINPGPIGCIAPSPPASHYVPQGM
Procedure, shortened: (§1)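 Each value is an average log2 ratio of fragment to vehicle, tested by unpaired t-test. The underlying Spectronaut label-free quantities were global-median-normalised, and only proteins with ≥2 unique peptides were included. Triplicate HEK293T lysate samples (495 µg) were exposed to fragment at 200 µM or vehicle for 3 h, then to Biotin-Ahx-Ub-VS at 0.5 µM final for 1 h, before NeutrAvidin enrichment of labelled DUBs, LysC and trypsin digestion, and diaPASEF LC-MS/MS.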

[2] = biological target: ATXN3 (UniProt P54252)
Procedure, shortened: as §1

[3] = biological target: T2, BAP1 (UniProt Q92560)
T2 sequence (whole entry): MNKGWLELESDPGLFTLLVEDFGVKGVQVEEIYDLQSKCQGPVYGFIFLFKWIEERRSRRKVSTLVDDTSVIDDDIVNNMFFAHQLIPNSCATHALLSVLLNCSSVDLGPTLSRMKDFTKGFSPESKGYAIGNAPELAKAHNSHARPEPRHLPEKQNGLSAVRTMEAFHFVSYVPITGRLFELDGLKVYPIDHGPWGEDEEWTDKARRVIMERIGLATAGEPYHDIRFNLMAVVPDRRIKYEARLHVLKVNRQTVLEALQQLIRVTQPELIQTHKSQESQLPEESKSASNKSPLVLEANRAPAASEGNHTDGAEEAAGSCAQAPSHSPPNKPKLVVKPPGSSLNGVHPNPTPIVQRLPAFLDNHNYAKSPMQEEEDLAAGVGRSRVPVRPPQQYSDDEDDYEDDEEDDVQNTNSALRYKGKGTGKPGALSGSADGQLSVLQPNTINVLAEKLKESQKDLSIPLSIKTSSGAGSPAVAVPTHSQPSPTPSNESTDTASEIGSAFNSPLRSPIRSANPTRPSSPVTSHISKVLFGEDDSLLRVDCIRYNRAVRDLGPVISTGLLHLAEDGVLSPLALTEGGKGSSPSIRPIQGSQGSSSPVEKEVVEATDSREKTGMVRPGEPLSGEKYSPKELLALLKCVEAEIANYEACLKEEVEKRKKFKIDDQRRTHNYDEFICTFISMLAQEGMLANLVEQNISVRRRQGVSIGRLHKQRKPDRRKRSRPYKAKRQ
Procedure, shortened: as §1

[4] = biological target: EIF3F (UniProt O00303)
Procedure, shortened: as §1

[5] = biological target: EIF3H (UniProt O15372)
Procedure, shortened: as §1

[6] = biological target: T3, FAM105A (UniProt Q9NUU6)
T3 sequence (whole entry): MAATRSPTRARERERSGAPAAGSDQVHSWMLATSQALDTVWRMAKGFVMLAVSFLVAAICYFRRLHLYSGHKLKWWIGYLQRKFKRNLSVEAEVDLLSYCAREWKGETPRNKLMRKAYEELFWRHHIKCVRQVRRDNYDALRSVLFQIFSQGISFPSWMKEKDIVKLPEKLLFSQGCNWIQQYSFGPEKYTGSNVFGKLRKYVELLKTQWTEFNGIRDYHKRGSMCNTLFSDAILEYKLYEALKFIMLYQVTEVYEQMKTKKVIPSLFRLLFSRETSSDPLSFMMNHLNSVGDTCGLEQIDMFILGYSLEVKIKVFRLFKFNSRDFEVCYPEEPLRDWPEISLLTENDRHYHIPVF
Procedure, shortened: as §1

[7] = biological target: OTUB1 (UniProt Q96FW1)
Procedure, shortened: as §1

[8] = biological target: T4, OTUD4 (UniProt Q01804)
T4 sequence (whole entry): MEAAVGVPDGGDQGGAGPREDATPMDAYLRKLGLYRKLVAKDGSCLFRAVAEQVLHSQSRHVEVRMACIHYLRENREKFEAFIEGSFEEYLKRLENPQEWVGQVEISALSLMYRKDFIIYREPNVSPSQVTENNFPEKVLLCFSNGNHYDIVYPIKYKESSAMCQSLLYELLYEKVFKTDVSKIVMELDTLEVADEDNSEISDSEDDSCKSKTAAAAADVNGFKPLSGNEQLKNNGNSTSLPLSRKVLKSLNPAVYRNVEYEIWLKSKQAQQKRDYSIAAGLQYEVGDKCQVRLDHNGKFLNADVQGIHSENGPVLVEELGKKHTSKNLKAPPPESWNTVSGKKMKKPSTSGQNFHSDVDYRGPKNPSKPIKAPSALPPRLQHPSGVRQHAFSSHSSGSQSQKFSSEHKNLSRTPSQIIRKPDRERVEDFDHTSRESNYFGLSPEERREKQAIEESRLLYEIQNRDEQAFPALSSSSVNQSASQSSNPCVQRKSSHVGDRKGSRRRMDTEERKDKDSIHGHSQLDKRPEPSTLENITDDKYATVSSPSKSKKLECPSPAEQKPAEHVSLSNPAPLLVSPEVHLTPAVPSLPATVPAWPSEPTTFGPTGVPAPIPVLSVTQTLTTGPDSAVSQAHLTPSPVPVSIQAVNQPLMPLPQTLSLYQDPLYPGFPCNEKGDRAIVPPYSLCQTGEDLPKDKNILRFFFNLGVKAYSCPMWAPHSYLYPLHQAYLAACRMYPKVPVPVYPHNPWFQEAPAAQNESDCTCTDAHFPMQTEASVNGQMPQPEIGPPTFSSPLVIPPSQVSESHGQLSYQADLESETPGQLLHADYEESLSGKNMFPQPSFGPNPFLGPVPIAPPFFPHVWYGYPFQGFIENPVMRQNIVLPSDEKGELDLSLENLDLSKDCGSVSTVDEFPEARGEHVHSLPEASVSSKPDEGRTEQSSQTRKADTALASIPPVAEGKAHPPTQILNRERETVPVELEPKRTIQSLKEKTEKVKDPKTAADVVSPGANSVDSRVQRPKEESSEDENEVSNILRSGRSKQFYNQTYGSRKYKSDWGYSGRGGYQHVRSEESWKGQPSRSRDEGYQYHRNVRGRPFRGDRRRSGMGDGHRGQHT
Procedure, shortened: as §1

[9] = biological target: T5, OTUD5 (UniProt Q96G74)
T5 sequence (whole entry): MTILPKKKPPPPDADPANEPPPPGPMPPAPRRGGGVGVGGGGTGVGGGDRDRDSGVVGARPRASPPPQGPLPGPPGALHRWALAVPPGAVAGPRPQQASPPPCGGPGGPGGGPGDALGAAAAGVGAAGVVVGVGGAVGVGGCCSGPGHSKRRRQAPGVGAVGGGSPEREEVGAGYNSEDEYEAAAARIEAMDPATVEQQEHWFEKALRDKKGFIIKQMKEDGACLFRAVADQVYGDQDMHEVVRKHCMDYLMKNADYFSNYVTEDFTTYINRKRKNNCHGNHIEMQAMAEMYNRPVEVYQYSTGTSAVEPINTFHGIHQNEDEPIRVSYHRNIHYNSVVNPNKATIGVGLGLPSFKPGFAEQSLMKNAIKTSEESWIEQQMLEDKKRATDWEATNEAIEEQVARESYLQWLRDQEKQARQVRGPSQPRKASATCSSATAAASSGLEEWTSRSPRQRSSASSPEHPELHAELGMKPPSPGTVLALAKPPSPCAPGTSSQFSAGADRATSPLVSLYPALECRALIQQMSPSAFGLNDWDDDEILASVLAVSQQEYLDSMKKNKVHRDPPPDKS
Procedure, shortened: as §1

Sequence of EIF3H (O15372 whole entry): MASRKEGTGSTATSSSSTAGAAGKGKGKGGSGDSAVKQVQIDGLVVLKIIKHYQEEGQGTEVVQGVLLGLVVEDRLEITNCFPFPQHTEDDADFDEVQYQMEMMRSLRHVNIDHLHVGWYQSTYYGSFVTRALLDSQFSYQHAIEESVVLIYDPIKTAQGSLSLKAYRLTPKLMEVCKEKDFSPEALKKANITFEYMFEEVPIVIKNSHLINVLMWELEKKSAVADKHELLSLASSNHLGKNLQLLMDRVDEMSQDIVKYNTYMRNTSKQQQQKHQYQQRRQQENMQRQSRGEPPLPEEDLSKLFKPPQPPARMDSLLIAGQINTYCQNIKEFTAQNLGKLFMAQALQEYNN
Sequence of ATXN3 (P54252 whole entry): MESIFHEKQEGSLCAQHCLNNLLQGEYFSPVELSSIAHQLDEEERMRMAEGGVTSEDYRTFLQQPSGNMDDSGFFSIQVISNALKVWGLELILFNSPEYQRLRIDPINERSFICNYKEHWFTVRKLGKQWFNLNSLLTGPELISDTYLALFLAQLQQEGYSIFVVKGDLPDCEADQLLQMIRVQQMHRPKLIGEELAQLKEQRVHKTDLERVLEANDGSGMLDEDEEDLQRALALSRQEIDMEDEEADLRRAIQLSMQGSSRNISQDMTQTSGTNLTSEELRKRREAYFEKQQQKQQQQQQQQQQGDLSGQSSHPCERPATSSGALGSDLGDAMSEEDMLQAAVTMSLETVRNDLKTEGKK
Sequence of EIF3F (O00303 whole entry): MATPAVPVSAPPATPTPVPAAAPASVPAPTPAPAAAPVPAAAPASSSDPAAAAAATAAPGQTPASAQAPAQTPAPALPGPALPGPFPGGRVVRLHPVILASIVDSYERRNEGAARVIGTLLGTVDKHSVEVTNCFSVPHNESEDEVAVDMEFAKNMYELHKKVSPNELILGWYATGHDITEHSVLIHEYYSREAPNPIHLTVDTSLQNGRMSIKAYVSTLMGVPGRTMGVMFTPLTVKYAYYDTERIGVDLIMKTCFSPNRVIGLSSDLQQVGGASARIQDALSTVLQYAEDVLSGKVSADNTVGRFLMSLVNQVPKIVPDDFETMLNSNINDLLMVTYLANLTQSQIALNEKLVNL
Sequence of OTUB1 (Q96FW1 whole entry): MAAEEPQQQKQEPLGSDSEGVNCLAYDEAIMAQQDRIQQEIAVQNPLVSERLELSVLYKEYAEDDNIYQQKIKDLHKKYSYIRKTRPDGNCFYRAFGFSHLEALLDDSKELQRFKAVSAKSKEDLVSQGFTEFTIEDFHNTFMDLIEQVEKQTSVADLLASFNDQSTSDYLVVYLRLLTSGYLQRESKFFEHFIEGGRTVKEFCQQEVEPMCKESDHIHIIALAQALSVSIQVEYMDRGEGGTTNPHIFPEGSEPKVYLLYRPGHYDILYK

Compound | log2 ratio of Biotin-Ahx-Ub-VS probe labelling [1] | log2 ratio of Biotin-Ahx-Ub-VS probe labelling [2] | log2 ratio of Biotin-Ahx-Ub-VS probe labelling [3] | log2 ratio of Biotin-Ahx-Ub-VS probe labelling [4] | log2 ratio of Biotin-Ahx-Ub-VS probe labelling [5] | log2 ratio of Biotin-Ahx-Ub-VS probe labelling [6] | log2 ratio of Biotin-Ahx-Ub-VS probe labelling [7] | log2 ratio of Biotin-Ahx-Ub-VS probe labelling [8] | log2 ratio of Biotin-Ahx-Ub-VS probe labelling [9]
O=C(CCl)NC1CCS(=O)(=O)c2ccccc21 (configuration not stated) | -0.299 | -0.496 | -2.77 (active) | -0.00472 | -0.0327 | -0.0548 | 0.0659 | -1.76 (active) | -0.271
O=C(CCl)Nc1cccc2ncccc12 | -0.13 | 0.14 | -3.71 (active) | 0.254 | -0.273 | -0.205 | 0.156 | -0.176 | -0.516
Cl.O=C(CCl)N1CCCC(c2ncc[nH]2)C1 (configuration not stated) | 0.0212 | -0.259 | -0.246 | -0.0106 | 0.267 | 0.0977 | -0.0773 | -0.288 | -0.22
CC(NC(=O)CCl)c1cccc(Cl)c1 (configuration not stated) | 0.0326 | -0.401 | -3.17 (active) | 0.0315 | 0.0634 | -0.0535 | 0.0729 | -0.705 | -0.433
Cc1ccc(N2CCC(NC(=O)CCl)C2=O)cc1 (configuration not stated) | -0.511 | -0.0941 | -2.46 (active) | 0.043 | -0.278 | 0.0934 | 0.0513 | 0.0319 | 0.0904
Cl.O=C(CCl)N1CCc2ncncc2C1 | -0.17 | -0.297 | -0.732 | -0.328 | -0.29 | 0.0971 | -0.263 | -0.304 | -0.373
O=C(CCl)Nc1cc2c(cc1Cl)OCCCO2 | 0.0687 | -0.0939 | -3.43 (active) | -0.197 | -0.577 | 0.278 | -0.0827 | 0.136 | -0.0905
O=C(CCl)N1CCCC1c1ccsc1 (configuration not stated) | -0.0335 | -1.15 (active) | -3.75 (active) | 0.0507 | 0.2 | 0.313 | -0.142 | -0.382 | -0.65
